The source of these data is the supplement of paper PMC11417369.

± gives the standard deviation of the averaged measurements. Whole data set: some 25,000 sequences, median “ln(normalized median fluorescence intensity)” near 10, cut for the highest 2% near 12. The sample holds the highest values, similar sequences and a random draw of the others, so the mix is not that of the screen.

This test deals with PfAP2-G AP2 domain (GST-tagged). Nature of the test: gcPBM binding intensity (ln(normalized median fluorescence intensity)); higher = stronger DNA binding. The method, boiled down: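 Plasmodium falciparum DNA-binding domains carrying a GST tag were expressed in E. coli and applied for 1 h, at about 25 μg on average, to an Agilent 4 × 180k array. The array held primer-extended double-stranded 36-bp intergenic genomic probes together with negative controls, and binding took place in 1× PBS with 1% milk, 0.2 mg/ml BSA, 0.5% salmon testes DNA and 0.03% Triton X-100. An Alexa488 anti-GST antibody detected bound protein, and the array was scanned at 488 nm. Binding intensity is taken as the highest Masliner-normalised natural-log median intensity across replicate spots of either probe orientation.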
Consider “ATATATGTGTATGTATGTACTTATATTTTTTTTTAT [XGTACX_site1733]”, for which the “gcPBM binding intensity (ln)” value amounted to 11.2 ± 0.78.

On to “ATACATATATACATACGTACTTATATACATATGTGC [XGTACX_site5268]”, for which the “gcPBM binding intensity (ln)” value came to 10.9 ± 0.42.

Turning to “TAAAAATAGTATACAACACACGAGGGAAAATAAAGT [CACACA_site3837]”, the “gcPBM binding intensity (ln)” value was determined as 10.34 ± 0.099.

“CAACATTTATATTTTACACACATCATTTAAGCGCTT [CACACA_site992]”: the “gcPBM binding intensity (ln)” value came to 10.09 ± 0.078.

For “ATTATAAGAAGGGGGGGTACATAAATATAAATGTAT [XGTACX_site5624]”, the “gcPBM binding intensity (ln)” value turned out to be 11.9 ± 0.95.

Turning to “AAAACAAATGAGTACACACACATAAAAATTGAAAAT [CACACA_site199]”, the “gcPBM binding intensity (ln)” value worked out at 11.5 ± 0.9.

Turning to “TTAACATAAATTGTGTCATTTTTTTTTTTTTTTTTA [CACACA_negctrl_site1221]”, the “gcPBM binding intensity (ln)” value came to 9.725 ± 0.021.

As to “ATATATATATATAATGCACACATTATGAATTATGTA [CACACA_site3384]”, the “gcPBM binding intensity (ln)” value came out at 9.9 ± 0.42.

Regarding “TTGTATTAAAATCAAGTGCATATAATTTAAGTTCAT [GTGCAC_site9495]”, the “gcPBM binding intensity (ln)” value amounted to 10 ± 0.16.

Take “AAAAAAAATTTTATCTGTACACATTTTTTTCTTTTT [XGTACX_site4229]”: the “gcPBM binding intensity (ln)” value stood at 11.6 ± 0.74.

With “TATAAAATTATGTGTACACAAATATAACTTTTCTTT [CACACA_site5554]”, the “gcPBM binding intensity (ln)” value stood at 11.7 ± 0.95.

Turning to “AAGATTAAACATTGCACACAGAAATATATTTTCTAT [CACACA_site2374]”, the “gcPBM binding intensity (ln)” value worked out at 9.91 ± 0.099.

For “ATACGAAAAAAAAAAAGTACACAAAAATATCTACAT [XGTACX_site2051]”, the “gcPBM binding intensity (ln)” value stood at 11.7 ± 1.1.

On to “TATTTGATAAAAAAAAGTACTAGAATTTCGCTTTTG [XGTACX_site7754]”, for which the “gcPBM binding intensity (ln)” value was determined as 11.1 ± 0.7.

Regarding “AGCTCATGCAGGTGTACACAAAAAGAAAAAAAATAA [CACACA_site4828]”, the “gcPBM binding intensity (ln)” value amounted to 11.7 ± 0.86.

As for “TTATTAAATTTTTTTTGTACTTATATATATATATAT [XGTACX_site2443]”, the “gcPBM binding intensity (ln)” value is 11.2 ± 0.79.

As for “ATATATATATATATATGTACATAATGCATATAATAT [XGTACX_site6142]”, the “gcPBM binding intensity (ln)” value turned out to be 11.1 ± 0.52.

Consider “GAAAAAAAAAAAAGGGGTACATTTATTTTATCAATA [XGTACX_site8331]”, for which the “gcPBM binding intensity (ln)” value turned out to be 11.5 ± 1.

In the case of “AGACATTAATGAAGGTGTACATATATTTGACAGAAT [XGTACX_site655]”, the “gcPBM binding intensity (ln)” value came to 11.6 ± 1.

“TCTTCATTTTTATGTGCATGTAAAATTTTTTTTTTT [TGCATGCA_site963]”: the “gcPBM binding intensity (ln)” value amounted to 10.2 ± 0.19.

Regarding “CATATTAAGATGTGTACACATTTTTATTTTTTTTTT [CACACA_site4425]”, the “gcPBM binding intensity (ln)” value came out at 11.6 ± 0.93.

With “AATTAATAAAAAAGGTGTACAGTAAATGCAATAATC [XGTACX_site7956]”, the “gcPBM binding intensity (ln)” value came out at 11.7 ± 0.99.

Regarding “TAAGGTTAAATAATATGTACATATTATTATATATAT [XGTACX_site6953]”, the “gcPBM binding intensity (ln)” value was determined as 11.3 ± 0.72.

Consider “CAACACTTTCAAAAATGTACGTACAAATGTATTTTA [XGTACX_site6713]”, for which the “gcPBM binding intensity (ln)” value is 11.7 ± 0.76.

Regarding “TTTTTAAAACATCACTGTACCCGTTATGGTGAACAT [XGTACX_site3483]”, the “gcPBM binding intensity (ln)” value came to 11.7 ± 1.2.

Consider “CCCCATTTATCTTAAGCATGCCATGGTTTTAGATAT [TGCATGCA_site24]”, for which the “gcPBM binding intensity (ln)” value stood at 10.6 ± 0.42.

As for “AAGTCAATTTTTTTTTTTTTTTTTTAACTTATTAAT [TGCATGCA_negctrl_site14]”, the “gcPBM binding intensity (ln)” value amounted to 9.605 ± 0.078.

In the case of “TATATATATATATGTTGTACAAAAATGTAAAATATA [XGTACX_site7761]”, the “gcPBM binding intensity (ln)” value came out at 11.1 ± 0.57.

For “ATTTTCTTATATATATTTTGTATATATTTTGTACAT [CACACA_negctrl_site1496]”, the “gcPBM binding intensity (ln)” value turned out to be 10.5 ± 0.39.

On to “CATATAAAAATGTGCACACACACACCCATATATATT [CACACA_site1526]”, for which the “gcPBM binding intensity (ln)” value is 10.4 ± 0.41.

In the case of TTTTTGTTCTATATGGTGCATGTTTATATTCGTATT, the “gcPBM binding intensity (ln)” value stood at 10.2 ± 0.19.

In the case of “TTAATATATTATATTTGTACATATATATATATACAA [XGTACX_site4798]”, the “gcPBM binding intensity (ln)” value amounted to 10.9 ± 0.62.

“TAAGTCATATAAATGTGTACATAAAAAAAAAAAATG [XGTACX_site1645]”: the “gcPBM binding intensity (ln)” value came to 11.6 ± 1.

In the case of “ATATAATAGAAGTGTACACACATATTTATGTCTGTA [CACACA_site3121]”, the “gcPBM binding intensity (ln)” value came to 11.5 ± 0.74.

Consider “TATAAATAGAGGAAGCGTACATATATATATATATAT [XGTACX_site4993]”, for which the “gcPBM binding intensity (ln)” value was found to be 11.3 ± 1.

Consider “ATATAATAGTTATATTGTACATAAATTATACACCTT [XGTACX_site628]”, for which the “gcPBM binding intensity (ln)” value was 11 ± 0.5.

As for “TGTCTGTGCGGGTGTACACATTTCATATTACCCAAT [CACACA_site5593]”, the “gcPBM binding intensity (ln)” value was 11.8 ± 0.98.

Consider “GTATATATTTAAACACGTACACAAAACCCAAAAAAT [XGTACX_site8110]”, for which the “gcPBM binding intensity (ln)” value was found to be 11.8 ± 0.96.

As for “AACATACAGAAACACACACACACACCCACACCCACA [CACACA_site493]”, the “gcPBM binding intensity (ln)” value was 10.4 ± 0.31.

For “TCTTAAAATCGGAAATGAAATAAAGTTTACAATATG [TGCATGCA_negctrl_site553]”, the “gcPBM binding intensity (ln)” value is 9.87 ± 0.071.

Regarding “TTTTTCATTTAGCTTTTACACACTATATATTATTGA [CACACA_site7888]”, the “gcPBM binding intensity (ln)” value stood at 9.905 ± 0.064.

Take “TACATACACAGACACACACACATATATATATATATA [CACACA_site3557]”: the “gcPBM binding intensity (ln)” value turned out to be 10.2 ± 0.38.

Consider “GTCTGCATATGGATACGTACACATATATATTAATGT [XGTACX_site2260]”, for which the “gcPBM binding intensity (ln)” value came to 11.7 ± 0.91.

In the case of “AAATAAATCTTATGCACACAAATAATTAATTAAACA [CACACA_site1693]”, the “gcPBM binding intensity (ln)” value came to 10.06 ± 0.014.

In the case of “TAATTTATGACACGCGCACACATATATATATAGTAA [CACACA_site4249]”, the “gcPBM binding intensity (ln)” value was found to be 10.6 ± 0.42.

With “ATATATACGTATGAATGTATATTTGTTTGATTTTTT [CACACA_negctrl_site835]”, the “gcPBM binding intensity (ln)” value was determined as 9.88 ± 0.12.

As to “ATAAAATAAAAGTGTACACAAGAAAATATGTTATGT [CACACA_site6033]”, the “gcPBM binding intensity (ln)” value came out at 11.6 ± 0.79.

“TATTTATAAATTTACACACACACATGTGAACATAAA [CACACA_site1909]”: the “gcPBM binding intensity (ln)” value turned out to be 10.2 ± 0.14.

Turning to “ATATAAATAAAAAAAAGTACATAATATATAAAAATA [XGTACX_site3065]”, the “gcPBM binding intensity (ln)” value is 11.5 ± 1.

Turning to “GATATAATTATGTGTACACAATTTTTTTTTTTTTTT [CACACA_site4501]”, the “gcPBM binding intensity (ln)” value stood at 11.7 ± 0.87.
